In PubChem BioAssay (NCI):
This is part of a sample that, as a whole, favours compounds with a hit. Of some 83,000 tested, about 20% had one in any assay.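 Method: cells in 96-well plates; compound added at one concentration; 48 h incubation; percent growth measured; values under 10 scored active.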 Values without a mark were called inactive. Active and inactive are the calls of the source.

system: MDA-MB-468 breast; assay: NCI-60 one-dose screen, 48 h (100 = growth as untreated, 0 = no growth, -100 = all killed); details: 10 µM unless noted

SMILES | growth
CN(C)CCCn1c2c(c3ccc(-c4ccn[nH]4)cc3c1=O)C(=O)c1ccccc1-2 | 35%
CC(=O)c1ccc(Nc2nc(Cl)nc(Oc3c(Cl)cccc3Cl)n2)cc1 | 93.3%
O=C(CCN1C(=O)/C(=C/c2ccccc2)SC1=S)N1CCOCC1 | 51.9%
COc1ccc(-c2cc3cnc4ccccc4c3oc2=O)cc1 | 99.8%
C=C1CCC2C3(C)COC(c4ccccc4)OC3CCC2(C)C1C/C=C1/C(=O)OCC1OC(C)=O (stereo not given) | 53%
COc1cc(/C=C/C(=O)N2c3ccccc3CC2C)c(OC)c2c1OCO2 (stereo not given) | 86.9%
CC12CCC3C4(C)COC(c5ccccc5Cl)OC4CCC3(C)C1CC(C1=CCOC1=O)O2 (stereo not given) | 24.9%
CSc1ccc(SC2c3ccc(C)cc3Oc3nc(N)c(C#N)c(N)c32)cc1 (stereo not given) | -75.8% (active)
CCN1C(=O)N(CC)C2C1NC(=S)N2/N=C/C=C/c1ccccc1OC (stereo not given) | -0.348% (active)
c1cc(-c2ccc3c(c2)OCO3)n2nccc2n1 | 95%
O=C1NC(=C(Cl)Cl)/C(=N/S(=O)(=O)NCCc2c[nH]c3ccccc23)N1 | -3.27% (active)
Oc1ccc(Nc2ccccc2)cc1 | 86.4%
CC(=O)NCC1c2c(n(C)c3c(Cl)c(Cl)ccc23)C(=O)NC1(C)C (stereo not given) | 109%
CCN(CC)c1ccc2[nH]c3c(C(N)=O)cc(=O)c(=O)c=3oc2c1 | -38.4% (active)
Cc1c(C)c(C)c([N+](=O)[O-])c([N+](=O)[O-])c1C | 82.1%
